From PubChem BioAssay (NCI)
The panel holds about 79,000 compounds, 15% with a hit somewhere; the sample as a whole holds those more often. Calls of active or inactive are those of the source. No stated cut-off is given here; in the data, active means growth inhibition above about 70%; inactive means the rest.

assay: NCI Yeast Anticancer Drug Screen. Data for the mec2-1 strain (AID 157); conditions: S. cerevisiae mec2-1 strain, at 50.0 µM, hits give high values
Description: Growth inhibition of yeast strains with defined genetic alterations is measured as a screen for potential anti-cancer activity. Selected strains with alterations in DNA damage repair or cell cycle control were exposed to compounds and growth inhibition was measured relative to vehicle treated controls. The strain used in this assay is mec2-1

| Compound | growth inhibition |
| --- | --- |
| O=C(O)CCCCCCCCCCS(=O)(=O)CCO | 6.25% (inactive) |
| CC1(C)c2ccccc2-c2nc3ccccc3nc2C1O (stereo not given) | 18.8% (inactive) |
| C1CCC2CC(NC3=NCCO3)CCC2C1 (stereo not given) | 21.1% (inactive) |
| CSCCNC(=O)CS(=O)(=O)c1ccc(C)cc1 | -11.4% (inactive) |
| CN(C)C=Nc1ccc2[nH]c3ccccc3c2c1 | -13.1% (inactive) |
| CC(=O)Oc1ccc(-c2c3ccccc3cc3c2ccc2ccccc23)cc1 | -10.4% (inactive) |
| CC(C)(C)OC(=O)N1CCCC1=O | 13% (inactive) |
| CCOC(=O)c1[nH]c(Cc2[nH]c(C(=O)OCC)c(CC)c2C)c(C)c1CC | -1.1% (inactive) |
| OCCN(CCO)c1ncnc2c1ncn2Cc1ccccc1 | -7.5% (inactive) |
| N#CCCC(=O)c1ccc[nH]1 | 10.8% (inactive) |
| NS(=O)(=O)/C=C(\Cl)c1ccccc1 | 2.15% (inactive) |
| CCN(CC)C(=O)C1CC=CCC1C(=O)O (stereo not given) | 19.3% (inactive) |
| Nc1nc(-c2ccccc2)cc2ccccc12 | -12.7% (inactive) |
| CCOC(=O)CC(=O)c1ccc(Cl)cc1 | 12.9% (inactive) |
| COc1ccc(/C(=N\NC(=O)C(=O)NN)C(c2ccc(OC)cc2)C2(O)C(=O)Nc3ccccc32)cc1 (stereo not given) | -20.2% (inactive) |
| COc1c(C)c2c(c(Br)c1N)COCO2 | 16.9% (inactive) |
| O=c1/c(=C2\Cc3cccc4cccc2c34)c2cccc3cccc1c32 | -10.8% (inactive) |
| N#CC(C#N)SCc1ccccc1 | 2.25% (inactive) |
| O=C(O)c1cc(=O)[nH]c(=S)[nH]1 | 5.65% (inactive) |
| O=C(NNc1ccccc1)/C(=C/c1ccc2c(c1)OCO2)NC(=O)c1ccccc1 | 9.5% (inactive) |

| Compound | growth inhibition |
| --- | --- |
| Cc1ccc(S(=O)(=O)NC(CO)C(=O)O)cc1 (stereo not given) | -18.6% (inactive) |
| CCCCN(CCCC)CCC(O)c1cc(C(F)(F)F)nc2c(C(F)(F)F)cccc12 (stereo not given) | 25.7% (inactive) |
| O=C(CC(=O)N1N=C(n2ccc3ccccc32)CC1c1ccccc1)Nc1ccccc1Cl (stereo not given) | -13.8% (inactive) |
| COc1ccccc1C(=O)C1OC1c1ccc(Cl)cc1Cl (stereo not given) | -9.7% (inactive) |
| C[C@H]1C(=O)CCC2[C@]3(C)CCC4(CO)[C@@H]5CC(C)(C)C(=O)C[C@]5(C)CC[C@]4(C)C3CC[C@@]21C (stereo not given in full) | -25.6% (inactive) |
| C[N+]1(C)CCC2=CC(=O)CC(c3ccccc3)C2C1 (stereo not given) | -0.6% (inactive) |
| NC(=S)N/N=C1/CC(=O)N(c2ccccc2)C1c1ccccc1 (stereo not given) | 13.2% (inactive) |
| COc1ccc2c(c1)C/C(=C\c1ccc(O)c(OC)c1)C2=O | -14% (inactive) |
| CCCCCCCCCCCCCCCCCC#N | 20.6% (inactive) |
| CCOC(=O)c1ccc(=O)n2c1[nH]c1ccccc12 | -5.65% (inactive) |
| Cc1cc2c(c3c1c(=O)c1ccccc1n3C)C=CC(C)(C)O2 | -0.2% (inactive) |
| NCCCC(=O)NCCCCCCCCCCNC(=O)CCCN | 18% (inactive) |
| Cc1nc(CCCCCCCC(=O)O)ccc1O | 7.25% (inactive) |
| COC(=O)C12C3C4C1C1C2C3C41C(=O)OC(C)(C)C (stereo not given) | 1.35% (inactive) |
| CC(=O)[O-].Cc1ccnc(NS(=O)(=O)c2ccc(N=Cc3ccccc3[O-])cc2)n1.Cc1ccnc(NS(=O)(=O)c2ccc(N=Cc3ccccc3[O-])cc2)n1.[Cu+2] | 2% (inactive) |
| CC(F)(F)C(F)(F)C(=O)CC(=O)C(F)(F)F.CC(F)(F)C(F)(F)C(=O)CC(=O)C(F)(F)F.[Cu] | -20.4% (inactive) |
| Cc1ccc(/C(C#N)=C/c2cccc([N+](=O)[O-])c2)cc1 | -30.2% (inactive) |
| O=c1oc2c(-c3c(O)c(=O)oc4ccccc34)cc(O)cc2s1 | 14.6% (inactive) |
| COC(=O)CCc1c(C)[nH]c(C(=O)OC(C)(C)C)c1C | 9.3% (inactive) |
| O=C(/C(=C/c1ccc(Cl)cc1)c1ccccc1)c1ccccc1 | -28.4% (inactive) |
